# Experimental data from the supplement of paper PMC10037445.
# Where “and” joins values, the source holds several entries; their conditions need not be identical. Identical values can stand only once. The full ranking holds about 2,900 compounds; the median of “NF-kB SEAP reporter activity, fold change vs agonist alone” is about 0.99, and the highest 2% start at about 2.6. The sample as a whole holds a higher share of the highest values than the screen did.
# What was measured:
# [1] = system: RAW-Dual; experiment: NF-kB SEAP reporter activity, fold change vs agonist alone; higher = enhanced NF-kB activity
# How it was run: (§1)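 Cytotoxic wells were those whose IncuCyte confluency was below 70% of agonist controls in both mask sets. The cells were RAW-Dual macrophages at 50,000 cells/well in DMEM on 384-well plates, dosed with 50 nL of library stock by pin tool, stimulated with a PRR agonist 1 h later, and kept at 37 °C, 5% CO2 for 20 hours. IRF and NF-κB reporter activity, as fold change over agonist-alone wells, came from supernatant read by QuantiLuc luminescence and QuantiBlue absorbance, respectively.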
# [2] = system: RAW-Dual; experiment: NF-kB SEAP reporter activity, fold change vs agonist alone; cytotoxicity flag (confluency mask): not cytotoxic; higher = enhanced NF-kB activity
# How it was run: as §1
# [3] = system: RAW-Dual; experiment: NF-kB SEAP reporter activity, fold change vs agonist alone; cytotoxicity flag (confluency mask): cytotoxic (confluency <70% of control); higher = enhanced NF-kB activity
# How it was run: as §1
# [4] = agonist: ODN 1826 (TLR9) 0.5 ug/mL
# [5] = agonist: Pam2CSK4 (TLR2/6) 0.1 ug/mL
# [6] = agonist: Pam3CSK4 (TLR2/1) 0.1 ug/mL
# [7] = library stock concentration (final ~1000-fold dilution): 10 mM, cytotoxicity flag (confluency mask): not cytotoxic, agonist: Imiquimod (TLR7) […]
# [8] = library stock concentration (final ~1000-fold dilution): 10 mM, cytotoxicity flag (confluency mask): not cytotoxic, agonist: MPLA (TLR4) […]
# [9] = library stock concentration (final ~1000-fold dilution): 10 mM, cytotoxicity flag (confluency mask): cytotoxic (confluency <70% of control), agonist: MPLA (TLR4) […]
# [10] = library stock concentration (final ~1000-fold dilution): 10 mM, cytotoxicity flag (confluency mask): cytotoxic (confluency <70% of control), agonist: Imiquimod (TLR7) […]
smiles,measurement,setting,value
Cl.c1ccc2c(-c3cnn4cc(-c5ccc(N6CCNCC6)cc5)cnc34)ccnc2c1,NF-kB SEAP reporter activity,"[1]; library stock concentration (final ~1000-fold dilution): 10 mM water, cytotoxicity flag (confluency mask): not cytotoxic, agonist: Imiquimod (TLR7) […]",0.986
same,NF-kB SEAP reporter activity,"[1]; library stock concentration (final ~1000-fold dilution): 10 mM water, cytotoxicity flag (confluency mask): not cytotoxic, agonist: MPLA (TLR4) […]",0.571
Cl.c1ccc2c(-c3cnn4cc(-c5ccc(N6CCNCC6)cc5)cnc34)ccnc2c1 (library stock concentration (final ~1000-fold dilution): 10 mM water),NF-kB SEAP reporter activity,[2]; agonist: LPS (TLR4) 0.1 ug/mL,0.64
same,NF-kB SEAP reporter activity,[2]; [4],0.253
same,NF-kB SEAP reporter activity,[2]; [5],0.171
same,NF-kB SEAP reporter activity,[2]; [6],0.354
C=CC1CC1(NC(=O)C1CC2CN1C(=O)C(C(C)(C)C)NC(=O)OC1CC1CCCCCc1nc3ccc(OC)cc3nc1O2)C(=O)NS(=O)(=O)C1CC1 (stereo not drawn) (library stock concentration (final ~1000-fold dilution): 10 mM),NF-kB SEAP reporter activity,[2]; agonist: LPS (TLR4) 0.1 ug/mL,1.3
same,NF-kB SEAP reporter activity,[2]; [4],1.46
same,NF-kB SEAP reporter activity,[2]; [5],0.913
same,NF-kB SEAP reporter activity,[2]; [6],0.835
CC(C)(C)C1NC(=O)OC2CCCC2OC/C=C/C(F)(F)c2nc3ccccc3nc2OC2CC(C(=O)NC3(C(=O)NS(=O)(=O)C4(C)CC4)CC3C(F)F)N(C2)C1=O (stereo not drawn) (library stock concentration (final ~1000-fold dilution): 10 mM),NF-kB SEAP reporter activity,[2]; agonist: LPS (TLR4) 0.1 ug/mL,1.29
same,NF-kB SEAP reporter activity,[2]; [4],2.62
same,NF-kB SEAP reporter activity,[2]; [5],0.986
same,NF-kB SEAP reporter activity,[2]; [6],2.09
C=CC1CC1(NC(=O)C1CC2CN1C(=O)C(C(C)(C)C)NC(=O)OC1CC1CCCCCc1nc3ccc(OC)cc3nc1O2)C(=O)NS(=O)(=O)C1CC1 (stereo not drawn),NF-kB SEAP reporter activity,[1]; [7],1.3
same,NF-kB SEAP reporter activity,[1]; [8],1.22
CC(C)(C)C1NC(=O)OC2CCCC2OC/C=C/C(F)(F)c2nc3ccccc3nc2OC2CC(C(=O)NC3(C(=O)NS(=O)(=O)C4(C)CC4)CC3C(F)F)N(C2)C1=O (stereo not drawn),NF-kB SEAP reporter activity,[1]; [7],2.27
same,NF-kB SEAP reporter activity,[1]; [8],2.15
CC(C)=CCCC(C)(OC1OC(CO)C(O)C(O)C1O)C1CCC2(C)C1C(O)CC1C3(C)CCC(O)C(C)(C)C3C(OC3OC(CO)C(O)C(O)C3OC3OCC(O)C(O)C3O)CC12C (stereo not drawn) (library stock concentration (final ~1000-fold dilution): 10 mM),NF-kB SEAP reporter activity,[2]; agonist: LPS (TLR4) 0.1 ug/mL,0.93
same,NF-kB SEAP reporter activity,[2]; [4],1.02
same,NF-kB SEAP reporter activity,[2]; [5],0.792
same,NF-kB SEAP reporter activity,[2]; [6],0.975
CC(C)=CCCC(C)(OC1OC(CO)C(O)C(O)C1O)C1CCC2(C)C1C(O)CC1C3(C)CCC(O)C(C)(C)C3C(OC3OC(CO)C(O)C(O)C3OC3OCC(O)C(O)C3O)CC12C (stereo not drawn),NF-kB SEAP reporter activity,[1]; [7],0.818
same,NF-kB SEAP reporter activity,[1]; [8],0.958
CS(=O)(=O)O.Fc1ccc(C2CCNCC2COc2ccc3c(c2)OCO3)cc1 (stereo not drawn) (library stock concentration (final ~1000-fold dilution): 10 mM),NF-kB SEAP reporter activity,[3]; agonist: LPS (TLR4) 0.1 ug/mL,1.08
same,NF-kB SEAP reporter activity,[3]; [4],0.542
same,NF-kB SEAP reporter activity,[3]; [5],0.486
same,NF-kB SEAP reporter activity,[3]; [6],0.425
CS(=O)(=O)O.Fc1ccc(C2CCNCC2COc2ccc3c(c2)OCO3)cc1 (stereo not drawn),NF-kB SEAP reporter activity,[1]; [9],1.43
Fc1ccc(Nc2nc(Nc3ccc(-c4nc5ccccc5[nH]4)cc3)nc(N3CCOCC3)n2)cc1 (library stock concentration (final ~1000-fold dilution): 10 mM),NF-kB SEAP reporter activity,[3]; agonist: LPS (TLR4) 0.1 ug/mL,0.621
same,NF-kB SEAP reporter activity,[3]; [4],0.452
same,NF-kB SEAP reporter activity,[3]; [5],0.212
same,NF-kB SEAP reporter activity,[3]; [6],0.25
Fc1ccc(Nc2nc(Nc3ccc(-c4nc5ccccc5[nH]4)cc3)nc(N3CCOCC3)n2)cc1,NF-kB SEAP reporter activity,[1]; [10],0.399
same,NF-kB SEAP reporter activity,[1]; [9],1.42
CCC(CC)(NC(=O)C(C)C)C(=O)NC(CCCNC(=N)N)C(=O)NC1(C(=O)NC(c2ccc(F)cc2)c2ccc(F)cc2)CCCC1 (stereo not drawn) (library stock concentration (final ~1000-fold dilution): 10 mM),NF-kB SEAP reporter activity,[2]; agonist: LPS (TLR4) 0.1 ug/mL,0.847
same,NF-kB SEAP reporter activity,[2]; [4],0.788
same,NF-kB SEAP reporter activity,[2]; [5],0.957
same,NF-kB SEAP reporter activity,[2]; [6],0.971
CCC(CC)(NC(=O)C(C)C)C(=O)NC(CCCNC(=N)N)C(=O)NC1(C(=O)NC(c2ccc(F)cc2)c2ccc(F)cc2)CCCC1 (stereo not drawn),NF-kB SEAP reporter activity,[1]; [7],1.08
same,NF-kB SEAP reporter activity,[1]; [8],0.867
CC/C(C)=C/CC[C@](C)(O)C1CC[C@]2(C)C3C[C@@H](O[C@@H]4O[C@H](CO)[C@@H](O)[C@H](O)[C@H]4O[C@@H]4O[C@@H](C)[C@H](O)[C@@H](O)[C@H]4O)C4C(C)(C)C(O)CC[C@]4(C)C3C[C@H](O)C12 (stereo partly drawn),NF-kB SEAP reporter activity,[1]; [7],0.952
same,NF-kB SEAP reporter activity,[1]; [8],0.934
CC/C(C)=C/CC[C@](C)(O)C1CC[C@]2(C)C3C[C@@H](O[C@@H]4O[C@H](CO)[C@@H](O)[C@H](O)[C@H]4O[C@@H]4O[C@@H](C)[C@H](O)[C@@H](O)[C@H]4O)C4C(C)(C)C(O)CC[C@]4(C)C3C[C@H](O)C12 (stereo partly drawn) (library stock concentration (final ~1000-fold dilution): 10 mM),NF-kB SEAP reporter activity,[2]; agonist: LPS (TLR4) 0.1 ug/mL,1.2
same,NF-kB SEAP reporter activity,[2]; [4],0.992
same,NF-kB SEAP reporter activity,[2]; [5],0.952
same,NF-kB SEAP reporter activity,[2]; [6],1.14
Cc1ccccc1C(=O)N1CCc2cc(-c3nc(NC(=O)Cc4ccc5c(c4)OCO5)sc3C)ccc21 (library stock concentration (final ~1000-fold dilution): 10 mM),NF-kB SEAP reporter activity,[2]; agonist: LPS (TLR4) 0.1 ug/mL,1.34 and 1.45
same,NF-kB SEAP reporter activity,[2]; [4],0.971 and 0.758
same,NF-kB SEAP reporter activity,[2]; [5],0.716 and 0.692
same,NF-kB SEAP reporter activity,[2]; [6],0.695 and 0.61
CCNC(=O)c1cc2c(-c3cc(C(C)(C)O)ccc3Oc3c(C)cc(F)cc3C)cn(C)c(=O)c2[nH]1,NF-kB SEAP reporter activity,[1]; [10],1.4
same,NF-kB SEAP reporter activity,[1]; [9],1.84
CCS(=O)(=O)Nc1ccc(Oc2ccc(F)cc2F)c(-c2cn(C)c(=O)c3[nH]ccc23)c1 (library stock concentration (final ~1000-fold dilution): 10 mM),NF-kB SEAP reporter activity,[3]; agonist: LPS (TLR4) 0.1 ug/mL,3.19
same,NF-kB SEAP reporter activity,[3]; [4],2.18
same,NF-kB SEAP reporter activity,[3]; [5],0.424
same,NF-kB SEAP reporter activity,[3]; [6],1.13
CCNC(=O)c1cc2c(-c3cc(C(C)(C)O)ccc3Oc3c(C)cc(F)cc3C)cn(C)c(=O)c2[nH]1 (library stock concentration (final ~1000-fold dilution): 10 mM),NF-kB SEAP reporter activity,[3]; agonist: LPS (TLR4) 0.1 ug/mL,0.903
same,NF-kB SEAP reporter activity,[3]; [4],1.34
same,NF-kB SEAP reporter activity,[3]; [5],0.318
same,NF-kB SEAP reporter activity,[3]; [6],0.842
CN1C(=O)C(C)(C)Oc2c(-c3cn(C)c(=O)c4[nH]ccc34)cc(S(C)(=O)=O)cc21,NF-kB SEAP reporter activity,[1]; [10],1.56
same,NF-kB SEAP reporter activity,[1]; [9],2.34
